The campaign covered roughly 68,000 compounds. About 2,700 (4%) showed an effect of 50% or more. What follows is part of a selection rich in strong results, with near analogues and random picks from the rest.

The experiment deals with Plasmodium berghei. The experiment in a line: Screen against P. berghei liver stage (PbLuc), transformed with Luciferase, at 2uM. Type of experiment: functional, HepG2. The following applies: tested at 2 uM.
Consider `O=C1NCCN(Cc2cccnc2)C1CC(=O)N1CCc2n[nH]cc2C1` (stereo not given), for which the INHIBITION was -3.25%. With `CS(=O)(=O)N1CCO[C@@H]2CCN(C(=O)c3cccs3)CC[C@H]21`, the INHIBITION is 51.36%. With `Cc1c(C)c(C)c2[nH]c(-c3cn(C4CCNCC4)nn3)nc2c1C`, the INHIBITION came out at 52.66%. For the compound `CN1C[C@H](O)C[C@H]1c1nc(-c2ccc3c(c2)OCO3)no1`, the INHIBITION is listed as 45.22%. `CC(NC(=O)CSCC(N)=O)c1ccccc1Oc1ccccc1` (stereo not given): the INHIBITION amounted to 51.7%. Turning to `Cc1ccc(NC(=O)CNC(C)CN2CCOCC2)c(F)c1` (stereo not given), the INHIBITION amounted to 21.24%. To `Cc1ccc(N2C[C@H]3CCN(Cc4ccncc4)C[C@H]3C2)nn1` belongs 16.63%; to `O=C(CCNC(=O)C1CCCC1)NCc1cccnc1-n1cncn1`, -18.67%. `CC(C)Cc1noc(-c2ccc(NCc3noc(C(C)C)n3)nc2)n1`: the INHIBITION is recorded as 42.17%. With `Cc1cc(C)cc(CN2CCC3(CC2)CC(Nc2ncccn2)CO3)c1` (stereo not given), the INHIBITION is 24.43%. Take `O=C(CC1CCCC1)N1CCN(c2ccc(-n3cncn3)nn2)CC1`: the INHIBITION is listed as 59.76%. Take `CC(C)C(O)CCNC(=O)Nc1cc(F)ccc1-n1cccn1` (stereo not given): the INHIBITION amounted to 37.43%.

On to `Cc1cc(C2CCCN2C(=O)CN2CCc3ccccc32)on1` (stereo not given), for which the INHIBITION is recorded as 18.37%.

As to `CCc1cnc(CN(C(C)=O)C2CCN(CC(=O)N3CCCC3)C2)o1` (stereo not given), the INHIBITION is recorded as 75.98%.

Take `CC(C)N1CCCn2nc(C(=O)NCCc3ccccn3)cc2C1`: the INHIBITION is on record as -31.6%. As for `Cc1nccn1C1CCCN(C(=O)c2cccc(S(C)(=O)=O)c2)C1` (stereo not given), the INHIBITION is on record as 5.72%. `Cn1c(CN2CCC(OCc3cccnc3)CC2)cc2ccccc21`: the INHIBITION stood at 29.36%. On to `COCCN1CCCC(O)(CN2CCN(c3ncccc3C)CC2)C1=O` (stereo not given), for which the INHIBITION turned out to be 75.47%.

Regarding `Cc1ccc(CN(C)C(=O)CN2CC(n3cccn3)C2)o1`, the INHIBITION is recorded as 3%.

For `Cc1ccc(NC2CCN(C(=O)c3ccc(C)o3)CC2)nn1`, the INHIBITION was -47.54%. For the compound `COC[C@@H]1CCC[C@]12CN(CCc1ccccc1)CCO2`, the INHIBITION came to -20.67%. To `Cc1oncc1C(=O)NCc1cc(=O)n2c(n1)CN(C(C)C)CCC2` belongs 4.42%. To `CCc1nccn1CCC(=O)N1CCN(c2ccccc2C)CC1C` (stereo not given) belongs -12.03%; to `Cc1cc(C)c(CNC(=O)C(C)Oc2ccccc2C#N)c(=O)[nH]1` (stereo not given), 35.43%. Turning to `c1ccc(-c2nccc(N3CCc4c(ncn4C4CC4)C3)n2)cc1`, the INHIBITION is on record as 24.51%. On to `CC(C)c1cc(C2CCCN2C(=O)CN2C(=O)OC(C)(C)C2=O)no1` (stereo not given), for which the INHIBITION is listed as 64.74%. `OC(CN1CCN(CC2CCCCC2)CC1)c1ccccc1` (stereo not given): the INHIBITION is reported as 12.55%. For the compound `Cn1ccnc1CN1CCC2(CC(=O)N(c3ccccn3)C2)C1` (stereo not given), the INHIBITION is 44.46%. Turning to `CC(=O)N1N=C(c2ccco2)OC1C(=O)NCCc1ccc(O)cc1` (stereo not given), the INHIBITION is 20.42%. As to `CN(CC(N)=O)C(=O)CCCn1ccc2cc(Cl)ccc21`, the INHIBITION is listed as 28.42%. `CC/N=c1\nc(NCC)nc2n1C(O)(Nc1cc(Cl)ccc1Cl)CS2` (stereo not given): the INHIBITION worked out at 28.5%. For `Cn1cc(CN2C[C@H](N3CCOCC3)[C@@H]3OCCC[C@@H]32)cn1`, the INHIBITION is given as -3.36%. In the case of `CCC[C@@H]1CN(Cc2cnc(-c3cccs3)nc2)C[C@H]1C(=O)O`, the INHIBITION came out at -9.03%. On to `O=C(Cc1ccccn1)N1CCc2c(O)nc(-c3cnccn3)nc2C1`, for which the INHIBITION came to 56.57%.

With `CN(Cc1cccc(OCCO)c1)Cc1cccc2ncccc12`, the INHIBITION turned out to be 37.5%.

Regarding `Cc1noc(C)c1CNCC1COCc2c(-c3ccsc3)nnn2C1` (stereo not given), the INHIBITION was 7.68%. `O=C1COC2(CCN(S(=O)(=O)C3CC3)CC2)CN1c1cccnc1`: the INHIBITION is given as 10.37%.

Consider `O=C(CCn1cccc1)NCc1ccc(CN2CCCCCC2)o1`, for which the INHIBITION is listed as 56.24%. Take `O=C1Nc2ccccc2CNC12CCN(CC1CCCC1)CC2`: the INHIBITION is on record as -7.08%. `Cc1cc(NC(=O)CN2CCCC2c2noc(C)n2)n(C)n1` (stereo not given): the INHIBITION was 50.76%. For `CCCS(=O)(=O)NC(=O)c1ccc(Br)o1`, the INHIBITION came out at 56.8%. The figure for `O=C1CCC2(CCCN(C(=O)Cc3cccnc3)C2)N1` (stereo not given) is 29.3%. On to `Cc1ccc(CNC(=O)N(Cc2ccccc2F)C2CC2)cn1`, for which the INHIBITION amounted to 70.41%. The figure for `Cc1cccc(C(C(=O)NCCCc2nnc3ccccn23)N(C)C)c1` (stereo not given) is -0.59%; for `COCC(=O)N1CCCCC1c1ccnc(Nc2cnccn2)n1` (stereo not given) it is 11.55%; for `COCC1Cn2nnc(-c3cnn(C)c3)c2CN1Cc1ccc(C)s1` (stereo not given) it is 52.77%. With `O=C(N1CCCC1)N1CCN(CC2CC2)c2ncccc2C1`, the INHIBITION was found to be -3.08%. With `CN1CCC(N(C)CCC(=O)N2CCC(Oc3ccc(Cl)cc3)CC2)C1` (stereo not given), the INHIBITION worked out at 8.75%. As for `Cc1n[nH]cc1CNCc1cccc(OCC(F)(F)F)c1`, the INHIBITION is 36.91%.

On to `c1cncc(-c2ncnc3c2CCN(Cc2cccs2)CC3)c1`, for which the INHIBITION is 24.42%.

Turning to `CN(C)c1ncc(-c2cc(C(=O)NCCO)n(CC3CC3)c2)cn1`, the INHIBITION was 23.53%. `COc1ccc(C(C)N2CCN(Cc3nccn3C)CC2)cc1Cl` (stereo not given): the INHIBITION was 18.31%. For `O=C(NC[C@H]1OC[C@@H](NCc2ccccc2F)[C@@H]1O)c1ccc(F)cc1`, the INHIBITION came out at -13.88%. `CC(C)C1CN(Cc2c[nH]cn2)CCCN1CC1CC1` (stereo not given): the INHIBITION was determined as -28.5%. In the case of `CN(CCc1cccc2ccccc12)Cc1nc(N)nc(N(C)C)n1`, the INHIBITION turned out to be -3.1%. To `O=C(Nc1ncn(CC(=O)N2CCCCCC2)n1)C1CCCO1` (stereo not given) belongs 53.03%; to `CC(C)(C)C(=O)NCCCn1cncn1`, 32.55%; to `COc1cc(NC(=O)NCc2ccccn2)cc(OC)c1`, 52.08%. For the compound `COc1ccc(CC(=O)N2CCCC2c2nc(C)c(C)c(O)n2)cc1` (stereo not given), the INHIBITION was 29.48%. For the compound `CCn1cnnc1C1CCN(C(=O)c2ccoc2C)CC1`, the INHIBITION amounted to 70.27%.

With `CC(=O)N(C)c1nc(CN2CCCC2Cn2nc(C)cc2C)cs1` (stereo not given), the INHIBITION is listed as -43.47%. In the case of `O=C(N1CCCC1)N1C[C@@H]2CCNC[C@@H]21`, the INHIBITION is on record as 32.05%. `COCCN1CCOCC2(CCN(c3cnccn3)CC2)C1`: the INHIBITION is 50.85%.

For the compound `Cc1noc(C)c1CNc1ccc2nc(C3CC3)sc2c1`, the INHIBITION is 25.21%. Regarding `Cc1ccoc1C(=O)N1CCn2cc(CN3CCCC3)nc2C1`, the INHIBITION is reported as 37.2%. As for `Cc1noc(C)c1C(=O)N1C[C@@H]2CC[C@H]1CN(c1cnccn1)C2`, the INHIBITION was 20.32%.

Regarding `Cc1nc(-c2cc(Cl)cc3c2OC(CN)C3)c[nH]1` (stereo not given), the INHIBITION is recorded as 26.74%. To `CC(C)S(=O)(=O)NCC1CCCN(C(=O)c2ccc3c(c2)OCCO3)C1` (stereo not given) belongs 21.39%. The figure for `CN(Cc1ccco1)[C@@H]1CN(Cc2ccc(F)cc2)C[C@@H]2CCCO[C@@H]21` is 29.73%; for `Cc1csc(C2(NCc3csc(C4CC4)n3)CCCC2)n1` it is -9.69%. Regarding `CC1CCN(CCNC(=O)c2scnc2Cl)CC1`, the INHIBITION is given as 47.87%. The figure for `Cc1oc(-c2ccsc2)nc1CC(=O)NCC(=O)Nc1cn[nH]c1` is 11.01%; for `Cc1nc(C2CCCN(C(=O)CCCn3cccn3)C2)sc1C` (stereo not given) it is 15.67%; for `NC1CCc2c(ccc(=O)n2Cc2ccncc2)C1` (stereo not given) it is 55.11%. Take `CCn1ncc2c1C(COC)N(C(=O)c1cccs1)CC2` (stereo not given): the INHIBITION is -23.14%.

Values taken from ChEMBL document CHEMBL4513216, “Probing the Open Global Health Chemical Diversity Library for Multistage-Active Starting Points for Next-Generation Antimalarials” (ACS Infect Dis, 2020).
